Drawing on the OligoGym collection, this text covers sensor-assay potency score (higher = more potent) for ten sequences.
Further: reference of the scale not given here.

In one assay the target is ALDH1A1. Briefly: pooled miR-30 sensor sort-seq; sequence = guide strand. Conditions: shRNA.
Consider ATATTGTTCCTTGTCAATCTGA, for which the sensor-assay potency score (higher = more potent) stood at 0.00946. The sequence TAGCAATTCACCCACACTGTTC registered a sensor-assay potency score (higher = more potent) of -1.07. As to TTCATTGACTCCATTGTCGCCA, the sensor-assay potency score (higher = more potent) was determined as 0.315.

In the case of TAATTCTTTCAGAAGAAGCTAC, the sensor-assay potency score (higher = more potent) was -0.0936. The same measure, in the same setting: next, TACTTTGTCTATATCCATGTGA: 0.349; TGTCTTTGGTAAACACTCCTGC: 0.136.

The target of another assay is ALDH1A3. The description is as above. Conditions: shRNA.
Turning to TTTGTGAACACGGCTGCTGTGA, the sensor-assay potency score (higher = more potent) is -0.151. On the same count and under the same terms, to TTTTGTCGAACTGCTTTTGATC belongs -0.787; to TCTTTTTATCACTTCTTCGATA, -0.674; to ATTGTTGATAAATATCTTGGTG, -0.0591.
